# Rows were chosen to be rich in hits. Some 3% of all compounds tested hit in one or more screens of this group.
# Nrf2 block: inhibitors of Nrf2 signaling | actives 2.1% (n = 360,000) | Potency, µM (doses to about 46 µM), without a hit: at the top dose activity change, negative = inhibition, actives largely listed as inhibitors | A549 ARE-Fluc reporter, luciferase luminescence, 18-24 h | AID 504444; note: % is set by controls: 0 for no effect and ±100 for the full control effect; nearly all actives have a fitted effect of over 60% in size
#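 Cells were seeded and rested 2 h, then exposed to compounds for 18-24 h. CellTiter-Fluor was read first as a viability measure. BugLite was added 15 min before the final luminescent read of ARE-luciferase activity in A549 cells.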
# Nrf2 ARE act: Nrf2 pathway activation; Potency, µM (highest dose often 46.1 µM), without a hit: at the top dose activation, most hits filed as activators; AID 624171; AREc32 ARE-luciferase reporter (MCF7-derived line), luminescence, 24 h; actives 0.31% (n = 410,000); note: % of control where 0% means no effect; nearly all actives have a fitted effect of over 65% in size
#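 Cells of the AREc32 ARE-luciferase line are plated in OPTI-MEM containing 5% FBS and left overnight at 37 deg C. Compounds are pinned in, incubation continues 24 hr, and firefly luciferase signal is then measured.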
# A549 viability: A549 cytotoxicity, counter-screen for Nrf2 inhibitors; A549 ARE-Fluc cells, CellTiter-Fluor viability, 18-24 h; Potency, µM (titrated, usually from 46 µM), for inactives: at the highest dose activity change, negative = cytotoxicity, hits mostly inhibitors; actives 0.16% (n = 390,000); AID 504648; note: % is set by controls: 0 for no effect and ±100 for the full control effect
#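 A549 ARE-Fluc cells in 5% FBS OPTI-MEM, 5000 cells/well, rested 2 h then exposed to compounds in concentration-response for 18-24 h at 37 °C. Viability by CellTiter-Fluor fluorescence (Ex 405/Em 525) after 30 min; luciferase luminescence (BugLite, 15 min, RT) read afterwards.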
# GALK inhibitor: galactokinase (human) inhibition; P51570; Purified GALK, Kinase-Glo residual ATP luminescence; Potency, µM (titrated, usually from 57.5 µM), for inactives: at the highest dose activity change, negative = inhibition, most hits filed as inhibitors; actives 0.007% (n = 270,000); AID 1868; note: % is set by controls: 0 for no effect and ±100 for the full control effect
# Target sequence (P51570 whole entry, looked up): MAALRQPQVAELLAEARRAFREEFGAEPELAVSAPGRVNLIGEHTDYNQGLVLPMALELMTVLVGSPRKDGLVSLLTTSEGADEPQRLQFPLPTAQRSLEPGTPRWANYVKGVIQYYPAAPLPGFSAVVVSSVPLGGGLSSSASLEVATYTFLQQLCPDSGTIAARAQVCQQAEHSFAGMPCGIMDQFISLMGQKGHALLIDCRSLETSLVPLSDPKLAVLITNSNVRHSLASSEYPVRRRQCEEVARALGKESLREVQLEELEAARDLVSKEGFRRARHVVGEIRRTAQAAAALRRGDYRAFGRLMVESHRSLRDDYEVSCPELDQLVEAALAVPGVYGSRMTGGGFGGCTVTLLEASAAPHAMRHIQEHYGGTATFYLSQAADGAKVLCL
#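 The enzyme phosphorylates galactose (100 uM) using ATP (35 uM); inhibition is detected as higher residual ATP, quantified by bioluminescence after 1 h reaction at room temperature, pH 8.0.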
# TrxR1 inh: blocks rat thioredoxin reductase 1. O89049. recombinant rTrxR1, NADPH fluorescence consumption, selenite substrate. Potency, µM (series often up to 114 µM), without a hit: at the top dose activity change, negative = inhibition, hits mostly inhibitors. actives 1% (n = 390,000); note: % is set by controls: 0 for no effect and ±100 for the full control effect; nearly all actives have a fitted effect of over 65% in size
#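 Rat TrxR1 (90 nM in the dispensed reagent) was pre-reduced with 400 uM NADPH for 5 min at room temperature, then incubated with compound for 15 min. After 400 uM selenite was added, NADPH fluorescence (Ex 340/Em 450 nm) was followed for 8 min.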
# TrxR1 substrate: rat thioredoxin reductase 1 substrate activity; purified TrxR1 substrate turnover, NADPH consumption readout; Potency, µM (highest dose often 114 µM), inactives show top-dose activity change, negative = substrate turnover; actives 0.01% (n = 390,000); note: % is set by controls: 0 for no effect and ±100 for the full control effect; nearly all actives have a fitted effect of over 50% in size
#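 Rat TrxR1, dispensed at 90 nM, was prereduced with 400 uM NADPH (final) for 5 min at ~22 deg C, then incubated with compound 15 min before 400 uM selenite. A first-read NADPH fluorescence drop versus no-compound background flagged substrates.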
# An asterisk follows results filed as active; ? = inconclusive; . = no result shown; ! = a repeat was not active; [ ] = another dose, or the depositor's remark. Calls come from the whole dose curve; as a rule, active = well fitted curve in the direction sought with a large enough effect; inconclusive = small, poorly fitted or top-dose-only effect, or another doubt; inactive = no such curve, though single readings can be large; an effect the other way counts as inactive or inconclusive. Potency is the fitted concentration of half-maximal effect.
SMILES,Nrf2 block,Nrf2 ARE act,A549 viability,GALK inhibitor,TrxR1 inh,TrxR1 substrate
CCC(=O)NC(c1ccccc1OC)c1ccc2cccnc2c1O (centres undefined),?,4.9%,-7.9%,-0.3%,25.8%,9.5%
COc1ccc(CNC(=O)c2cc(S(=O)(=O)N3CCCCC3)ccc2Cl)cc1OC,16.4µM*,2.5%,0.4%,.,21.5%[57.1 µM],6.6%[57.1 µM]
CN(C)S(=O)(=O)c1cccc(NC(=S)Nc2cc(Cl)cc(Cl)c2)c1,-2.0%,3.2%,1.7%,0.2%,20µM*,-7.8%
COC(=O)N1C(=O)[C@](c2ccsc2)(C(C)C)N1C(=O)OC,?,9.1%,-6.6%,.,25.1µM*,4.6%
O=C(Nc1ncnc2nc[nH]c12)c1ccccc1,16.2%,.,5.0%,.,18.0%,3.7%
Cc1ccc(-c2ccc(CCC(=O)O)n2-c2ccc(C)c(Cl)c2)cc1,5.4%,9.4%,-1.1%,.,?,1.6%
CC(=O)NN1C(=O)/C(=C\c2ccc(Br)o2)SC1=S,-11.9%,15.8µM*,-6.8%,.,?,-15.3%
COCCCNC(=O)c1ccc(-n2c(-c3ccccc3)cc3c2CCCCC3)cc1,?,?,-13.8%,.,1.4%,-6.6%
COc1ccc(NC(=S)NC(=O)c2ccccc2)cn1,?,2.8%,0.4%,6.8%,?,2.3%
Cc1ccc(NC(=O)c2cc(S(=O)(=O)N3CCCCC3)ccc2N2CCOCC2)cc1,.,-0.9%,.,.,.,.
O=C(Nc1ccc(CN2CCOCC2)cc1)c1ccc(Cl)cc1,?,4.4%,-18.4%,0.0%,16.0%,-0.2%
CC(C)C[C@@H]1CC2=C(C(=O)OC(C)(C)O2)[C@H](CCc2ccccc2)O1,.,1.4%,.,.,.,.
Cc1ccc(/C=C/C(=O)N2CCc3ccccc32)o1,?,11.2µM*,0.0%,0.6%,3.16µM*,-4.7%
Oc1ccc(CN2CCCc3ccccc32)c2cccnc12,?,3.8%,-27.2%,1.1%,1.26µM*,9.7%
CCOC(=O)c1cn(CC)c2cc(Cl)c([N+](=O)[O-])cc2c1=O,17.3%,7.2%,-1.9%,0.1%,5.9%,-2.9%
Cc1ccc(NC(=S)N/N=C/c2ccc([N+](=O)[O-])s2)cc1,?,-1.3%,23.1µM*,.,-22.9%,1.4%
O=C(/C=C/c1ccc(Br)o1)NC(c1ccccc1)c1ccccc1,25.9µM*,4.6%,-8.7%,2.0%,20µM*,15.5%
COc1ccc(CN(C)C(=O)CCc2ccc(S(=O)(=O)N3CCCCCC3)cc2)c(OC)c1,?,0.6%,-19.1%,.,20.3%,-5.6%
CCC(=O)N1CCc2cc(S(=O)(=O)NCCC(=O)Nc3cc(C)ccc3OC)ccc21,10.2%,4.5%,11.1%,.,9.7%,-4.3%
CSc1ccccc1NC(=S)Nc1ccc(S(N)(=O)=O)cc1,6.5%,-0.2%,2.5%,-0.7%,-21.4%[57.1 µM],3.7%[57.1 µM]
O=S(=O)(c1ccccc1)N1CCN(c2nc(C3CC3)nc3ccccc23)CC1,-10.0%,.,4.8%,.,.,.
COC(=O)c1ccc2nc(-c3cccc(Br)c3)c(CC3CCCCC3)n2c1,.,8.91µM*,.,.,.,.
COCCNC(=O)c1ccc(-n2c(-c3ccccc3)cc3c2CCC(C)C3)cc1 (centres undefined),6.5%,10µM*,-1.1%,.,1.5%,-7.3%
CC(C)(C)n1ncc2c(=O)n(Cc3cc(Cl)ccc3Cl)cnc21,.,.,.,.,3.3%,-3.4%
COc1ccc(CNC(=O)c2nc(S(=O)(=O)Cc3ccccc3)ncc2Cl)cc1,18.4µM*,-3.9%,?,-8.4%,3.16µM*!,-3.8%
SMILES,Nrf2 block,Nrf2 ARE act,A549 viability,GALK inhibitor,TrxR1 inh,TrxR1 substrate
CCOc1cc(/C=C2\CN(C)C/C(=C\c3ccc(O)c(OCC)c3)C2=O)ccc1O,20.6µM*,?,13µM*,-8.4%,56.2µM*,-15.9%
COc1ccc(OCC(=O)NCc2ccc3c(c2)CCN3C(=O)c2cccc(C)c2)cc1,.,0.3%,-14.1%,.,5.9%[57.1 µM],-4.3%[57.1 µM]
CCN1C(=O)c2ccccc2S(=O)c2ccc(C(=O)N3CCN(c4cccc(C)c4)C(C)C3)cc21 (centres undefined),16.4µM*,1.4%,-28.5%,.,5.8%,2.6%
Cn1c(=O)oc2cc(S(=O)(=O)N3CCC(C(=O)N4CCN(c5ccc(Cl)cc5)CC4)CC3)ccc21,18.4µM*,-0.2%,3.1%,.,18.1%,-3.0%
NC(=S)N/N=C\c1ccccc1OCc1ccccc1,-2.9%,8.2%,7.0%,-0.5%,-10.6%,-9.4%
COc1cc(C(=O)NC(=S)Nc2ccccc2N2CCCC2)cc(OC)c1OC,18.4µM*,5.6%,-16.2%,6.9%,13.5%,-7.2%
Cc1cc(SCC(=O)NC(=O)NCc2ccco2)nc2ccccc12,-17.4%,5.3%,-16.2%,-1.0%,70.8µM*,-2.3%
COc1ccc(C2CC(=O)c3cnc4c(-c5ccccc5)c(C)nn4c3C2)cc1OC (centres undefined),?,-0.1%,-5.3%,.,2.1%,7.1%[11.4 µM]
Cc1cccc(NC(=O)COc2ccc(-c3nn(C)c(=O)c4ccccc34)cc2)c1,23.1µM*,-2.7%,?,-1.2%,22.8%,6.5%
Clc1ccc2[nH]c3c(N4CCC5(CC4)OCCO5)ncnc3c2c1,20.6µM*,4.1%,-17.5%,-1.3%,5.2%[57.1 µM],34.0%[57.1 µM]
N#C/C(=C/c1ccc(Sc2nc3ccccc3[nH]2)o1)c1cccc(F)c1,20.6µM*,18.2%,25.9µM*,0.5%,-3.5%,-3.5%
CCOC(=O)N1CCC2(CC1)OC(=O)C(C)=C2C(=O)NCc1ccc(C)cc1,0.0%,-0.3%,7.3%,.,9.4%,1.4%
Cc1nc2scc(-c3ccco3)c2c(=O)n1/N=C/N(C)C,10.2%,?,-0.1%,-3.4%,31.6µM*,11.0%
CSc1cccc(NS(=O)(=O)c2ccc3c(c2)CCN3C(C)=O)c1,?,0.0%,-10.8%,0.0%,33.2%,3.6%
Nc1ccc[n+](CC(=O)c2ccc(F)cc2)c1,.,.,.,.,-10.4%,-9.9%
Cc1ccc(-c2nc3ncccn3c2Nc2ccc3c(c2)OCCO3)o1,14.9%,3.0%,-4.1%,-1.8%,39.8µM*,0.7%
O=C(Nc1cccc(S(=O)(=O)C(F)F)c1)c1ccc(S(=O)(=O)N2CCCCC2)cc1,16.4µM*,1.3%,?,7.0%,19.9%[57.1 µM],-8.8%
CCCNC(=O)c1ccc(S(=O)(=O)c2ccc(OC)cc2)c([N+](=O)[O-])c1,5.3%,?,-8.8%,-0.2%,?,5.6%
CC(=O)N1c2ccc(S(=O)(=O)Nc3ccc(C)c(C)c3)cc2CC1C (centres undefined),10.3µM*,.,?,.,.,.
Cc1cccc(OCC(=O)Nc2ccncc2)c1C,7.31µM*,0.0%,-6.6%,-2.2%,6.0%[57.1 µM],-6.1%
COc1ccccc1CNC(=S)NC1CCCCC1,14.6µM*,3.0%,?,0.9%,0.3%[57.1 µM],-3.5%[57.1 µM]

# Bioassay records (PubChem)
